# Screens: PubChem, several laboratories
# The list is not random: actives were taken first. Their share in the collection is about 3.5%.
# ERa coact inh: blocks coactivator binding to human estrogen receptor alpha. P03372. TR-FRET ER-alpha LBD / SRC-1 peptide, estradiol-bound. inhibition, % at 25.6 µM. actives 1.7% (n = 86,000). AID 629; in the data active = inhibition above about 50%;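 also: 0% = receptor plus peptide control and 100% = peptide only without receptor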
# ERa SRC1 pot: enhances coactivator binding to human estrogen receptor alpha | P03372 | TR-FRET ERalpha-LBD/SRC-Cy5 coactivator binding, 2 h; 100 = basal binding, no effect | coactivator binding (% of control), % at 25.6 µM | actives 1.3% (n = 86,000) | AID 639; in the data active = activity above about 200%;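 also: binding measured in presence of low estradiol as agonist stimulus; 0% = peptide alone without receptor and 100% = receptor with peptide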
# Smad3 inh: inhibitors of human Smad3 transcription factor binding; P84022; TR-FRET Smad3/Dy647-FoxH1 peptide binding, europium anti-His; inhibition, % at 25 µM; actives 0.29% (n = 88,000);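 active = compounds that reduce the energy-transfer binding signal between the protein and its labelled peptide by more than half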;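 also: 0% = Smad3 plus labelled peptide maximal FRET and 100% = peptide-only background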
# Target sequence (P84022 whole entry, looked up): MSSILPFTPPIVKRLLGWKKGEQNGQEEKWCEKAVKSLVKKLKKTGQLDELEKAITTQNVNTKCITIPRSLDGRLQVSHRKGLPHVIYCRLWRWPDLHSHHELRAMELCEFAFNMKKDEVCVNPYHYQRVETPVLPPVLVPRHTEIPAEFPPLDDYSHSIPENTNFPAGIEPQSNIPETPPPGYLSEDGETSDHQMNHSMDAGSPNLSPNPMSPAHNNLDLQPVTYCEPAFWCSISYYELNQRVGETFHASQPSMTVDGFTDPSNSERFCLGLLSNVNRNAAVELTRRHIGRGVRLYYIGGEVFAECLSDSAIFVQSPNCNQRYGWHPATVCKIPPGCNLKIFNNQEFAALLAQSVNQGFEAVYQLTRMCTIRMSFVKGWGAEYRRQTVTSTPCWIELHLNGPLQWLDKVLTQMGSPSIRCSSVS
# MMP-13 inhibitor: inhibitors of human MMP13; MMP-13 fTHP FRET cleavage, Mca fluorescence; actives 0.07% (n = 65,000); inhibition, % at 4 µM; P45452; AID 570;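 active = inhibition above the mean of compound-free control plate wells plus 3 SD, cut at about 14% in these data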;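 also: 0% = DMSO wells and 100% = wells with reference MMP-13 inhibitor after basal subtraction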
# ERb SRC1 inh: ER-beta (human) coactivator binding inhibition; Q92731; TR-FRET ER-beta LBD / SRC1-Cy5 peptide binding; receptor agonist-loaded with 1 µM estradiol; inhibition, % at 25.6 µM; actives 1.3% (n = 86,000);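 active = compounds whose percent inhibition of the receptor-coactivator binding signal exceeds about 50% in the single-dose screen, limit read from the data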;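 also: 0% = receptor plus peptide wells without compound and 100% = peptide-only wells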
# MT1-MMP txn act: MT1-MMP promoter transcription activation; HT1080 MT1-MMP promoter luciferase reporter, luminescence, overnight; active compounds read high; activation factor at 10 µM; actives 0.16% (n = 86,000); AID 750;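 active = activation factor of at least 2 for MT1-MMP transcription at 10 µM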
# The depositor's hits bear a star; / = no result given; [ ] = another dose, or the depositor's remark.
SMILES,ERa coact inh,ERa SRC1 pot,Smad3 inh,MMP-13 inhibitor,ERb SRC1 inh,MT1-MMP txn act
CCOC(=O)CC(=O)CSc1nc(C)cc(C)c1C#N,7,88,-16,/,-6,1.2
O=c1[nH]c(Nc2ccccc2)cc2ccccc12,19,92,58*,-33,10,1.1
COc1ccccc1-n1c(SCC(=O)Nc2ccccc2F)nc2[nH]ncc2c1=O,0,112,-1,2,2,1.2
O=C(c1cc(-c2ccco2)on1)N1CCc2ccccc2C1,58*,91,1,-2,51*,1.1
Cc1ccccc1Nc1nc(CSc2nnc(-c3ccoc3C)n2C)cs1,0,92,1,-1,7,1.3
Cc1c(-c2ccc(F)cc2)nc(N)c(C#N)c1-c1cccs1,2,123,35,/,-1,1.1
N[C@@H](CC1=CS(=O)(=O)c2ccc(Cl)cc21)C(=O)O,/,/,77*,/,/,/
O=C(Nc1nccs1)c1csc2c1CCCC2,-4,97,7,/,-6,1.8
O=C(NCc1ccccn1)C1CCN(S(=O)(=O)c2cccs2)CC1,19,109,-6,-3,17,1.2
c1csc(Cn2c(-c3cccs3)nc3ccccc32)c1,2,98,3,-56,10,/
CC(C)C(=O)Nc1nnc(-c2ccccc2)o1,-4,122,7,-18,-3,1.1
CC1CCN(S(=O)(=O)c2ccc(NC(=O)Cn3nnc(-c4ccccc4)n3)cc2)CC1,94*[fluorescence artefact?],126,-3,-4,76*[fluorescence artefact?],1.2
Cc1ccsc1C=Nc1ccc(O)cc1,35,64,21,2,76*[fluorescence artefact?],1.2
COc1ccc(C(C)C)cc1S(=O)(=O)Nc1ccc(Cl)cn1,-2,134,5,2,74*[fluorescence artefact?],1.1
CCS(=O)(=O)N1CCC(C(=O)N2CCc3ccccc3C2)CC1,9,245*[fluorescence artefact?],1,3,-9,1
CCN1c2cccc3cccc(c23)S1(=O)=O,-9,107,-6,/,-3,1.1
CC(=O)Nc1nc(C=C(Cl)Cl)cs1,65*,15,7,-2,61*[fluorescence artefact?],1.3
O=C(Nc1nc2c(s1)CN(Cc1ccccc1)CC2)c1cccc(S(=O)(=O)N2CCc3ccccc32)c1,-6,500*[fluorescence artefact?],25,/,-4,1.1
CCOC(=O)C1=C(c2ccccc2)Nc2ncnn2C1c1cccc(OC)c1OC (centres undefined),-24,110,14,6,-25,/
CCOC(=O)c1ccc(NC(=O)C(C)NS(=O)(=O)c2ccc(OC)cc2)cc1 (centres undefined),-1,118,2,2,-1,1
CCOC(=O)CNC(=O)c1cnn2cccnc12,5,104,3,-9,38,1.1
CCCOc1ccc(C2C(=O)N(C3CCCCC3)CC(=O)N2CCC)cc1OC (centres undefined),-1,100,3,2,-3,1.1
CCOC(=O)c1cnc(SC)nc1Sc1ccccc1Cl,8,100,9,/,10,1.1
COc1ccc(CN2CC(C(=O)NCCCN3CCCCCC3)CC2=O)cc1 (centres undefined),25,203*[fluorescence artefact?],14,-4,22,0.9
CC(Sc1nc(-c2ccccc2)cc(=O)[nH]1)C(=O)O (centres undefined),-4,98,5,/,4,1.1
Cn1nc(C(=O)NC2CCCCC2)c2ccccc2c1=O,0,119,-2,0,-7,1
CSc1nc(N2CCN(CCO)CC2)c2sc3nc(-c4ccco4)c4c(c3c2n1)CCC4,57*,65,-19,-9,24,1.1
O=C1C2C3C=CC(C3)C2C(=O)N1c1cccc2cccnc12 (centres undefined),40,65,-4,-2,51*,1.1
CCOC(=O)c1c(N)ssc1=S,-2,102,16,-2,-4,1
O=C(Nc1ccc(NC(=O)C2CC2)nc1)c1cccs1,-3,118,10,2,1,1.4
